Measurements: PubChem BioAssay (NCATS)
Values joined by “and” are separate entries in the source; they are usually repeats but may differ in a detail not shown here. Equal entries are not always repeated. Records with an inconclusive call do not appear. Active and inactive are the calls of the source. Calls come from the whole dose curve; as a rule, active = well fitted curve in the direction sought with a large enough effect; inconclusive = small, poorly fitted or top-dose-only effect, or another doubt; inactive = no such curve, though single readings can be large; an effect the other way counts as inactive or inconclusive.

Legend:
TAB165 = assay: qHTS profiling for inhibitors of Plasmodium falciparum proliferation (AID 504749); note: nearly all actives have a fitted effect of over 60% in size; details: P. falciparum in erythrocytes, SYBR Green DNA, 72 h; series mostly up to 28.7 µM
Procedure, shortened: (§1)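 P. falciparum-infected erythrocytes (0.3% parasitemia, 2.5% hematocrit) incubated with compound 72 h at 37 C, 5% CO2. Parasite DNA detected by SYBR Green after lysis, overnight at room temperature; normalised to 0.29 uM artemisinin and DMSO.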

W2 = assay: as above; details: P. falciparum in erythrocytes, SYBR Green DNA, 72 h; series mostly up to 28.7 µM
Procedure, shortened: as §1

CRL-7250 = normal cell line; assay: Cytotoxic Profiling of Annotated Libraries Using Quantitative High-Throughput Screening (AID 1296008); details: Five cell lines viability, CellTiter-Glo ATP luminescence, 48-72 h; max response: active compounds read low; note: nearly all actives have a fitted effect of over 60% in size; for max response: % is set by controls: 0 for no effect and ±100 for the full control effect
Procedure, shortened: (§2)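 Cells exposed to compounds for 48 or 72 hr at 37 degrees Celsius. Viability read as ATP-coupled luminescence with CellTiter-Glo after 10 min at room temperature.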

HEK293 = assay: as above; details: Five cell lines viability, CellTiter-Glo ATP luminescence, 48-72 h; max response: active compounds read low
Procedure, shortened: as §2

HaCat = assay: as above; details: Five cell lines viability, CellTiter-Glo ATP luminescence, 48-72 h; max response: active compounds read low
Procedure, shortened: as §2

KB-3-1 = assay: as above; details: Five cell lines viability, CellTiter-Glo ATP luminescence, 48-72 h; max response: active compounds read low
Procedure, shortened: as §2

NIH3T3 [1] = assay: as above; details: Five cell lines viability, CellTiter-Glo ATP luminescence, 48-72 h; max response: active compounds read low
Procedure, shortened: as §2

MCC-13 = assay: qHTS assay to identify novel small-molecules to repurpose for Merkel cell carcinoma treatment (AID 1296009); details: MCC and control cell lines, CellTiter-Glo viability, 72 h; series mostly up to 46 µM; note: nearly all actives have a fitted effect of over 60% in size
Procedure, shortened: (§3)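 Cells were treated for 72 hr at 37 degree celsius with compounds in 8- or 11-point dose response. Viability was read by CellTiter-Glo luminescence, normalized to no-cell (cytotoxicity) and DMSO controls.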

MCC-26 = assay: as above; details: MCC and control cell lines, CellTiter-Glo viability, 72 h; series mostly up to 46 µM
Procedure, shortened: as §3

MKL-1 = assay: as above; details: MCC and control cell lines, CellTiter-Glo viability, 72 h; series mostly up to 46 µM
Procedure, shortened: as §3

MKL-2 = assay: as above; details: MCC and control cell lines, CellTiter-Glo viability, 72 h; series mostly up to 46 µM
Procedure, shortened: as §3

UISO = assay: as above; details: MCC and control cell lines, CellTiter-Glo viability, 72 h; series mostly up to 46 µM
Procedure, shortened: as §3

WaGa = assay: as above; details: MCC and control cell lines, CellTiter-Glo viability, 72 h; series mostly up to 46 µM
Procedure, shortened: as §3

C33A = assay: Primary qHTS to identify gynecologic anti-cancer compounds using libraries of approved drugs and bioactive compounds (AID 1345084); details: Gynecologic cancer cell panel viability, ATPlite luminescence, 48 h; series mostly up to 57.5 µM; note: nearly all actives have a fitted effect of over 55% in size
Procedure, shortened: (§4)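 ATP-based viability (ATPlite), 1,000 cells/well, 16 h pre-incubation, 48 h compound at 37 C, 5% CO2, 15 min RT before read.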

CAOV3 = assay: as above; details: Gynecologic cancer cell panel viability, ATPlite luminescence, 48 h; series mostly up to 57.5 µM
Procedure, shortened: as §4

CASKI = assay: as above; details: Gynecologic cancer cell panel viability, ATPlite luminescence, 48 h; series mostly up to 57.5 µM
Procedure, shortened: as §4

Es-2 = assay: as above; details: Gynecologic cancer cell panel viability, ATPlite luminescence, 48 h; series mostly up to 57.5 µM
Procedure, shortened: as §4

NIH3T3 [2] = assay: qHTS assay to identify novel small-molecules to repurpose for Merkel cell carcinoma treatment (AID 1296009); details: MCC and control cell lines, CellTiter-Glo viability, 72 h; at 44.8 µM (top of the series) unless noted; note: nearly all actives have a fitted effect of over 60% in size
Procedure, shortened: as §3

HEK293T = assay: as above; details: MCC and control cell lines, CellTiter-Glo viability, 72 h
Procedure, shortened: as §3
Potency is the fitted concentration of half-maximal effect.

CN(C)c1ccc(C(=C2C=CC(=[N+](C)C)C=C2)c2ccc(N(C)C)cc2)cc1
active: Potency (TAB165) 0.251 µM | Potency (W2) 0.12 µM | Potency (CRL-7250) 211 nM and 59 nM | Potency (HEK293) 237 nM and 105 nM | Potency (HaCat) 1.06 µM and 935 nM | Potency (KB-3-1) 7.31 µM and 93.5 nM | Potency (NIH3T3 [1]) 944 nM and 372 nM | Potency (MCC-13) 750 nM and 743 nM | Potency (MCC-26) 7.5 µM and 4.69 µM | Potency (MKL-1) 0.118 µM | Potency (MKL-2) 94.4 nM and 11.8 nM | Potency (UISO) 841 nM and 187 nM | Potency (WaGa) 596 nM and 296 nM | Potency (C33A) 10 µM | Potency (CAOV3) 1.41 µM | Potency (CASKI) 1.12 µM | Potency (Es-2) 1.78 µM

CC(N)C12CC3CC(CC(C3)C1)C2 (centres undefined)
active: Potency (W2) 6.75 µM
inactive: max response (CRL-7250) 1.82% and 3.28% | max response (HEK293) -21.7% and 2.38% | max response (HaCat) 2.96% and 2.31% | max response (KB-3-1) 16.9% and 3.92% | outcome (NIH3T3 [1]) | Potency (MCC-13) | Potency (MCC-26) | Potency (MKL-1) | Potency (MKL-2) | outcome (NIH3T3 [2]) | Potency (UISO) | Potency (WaGa) | Potency (C33A) | Potency (CAOV3) | Potency (CASKI) | Potency (Es-2)

O=c1oc2c(O)c(O)cc3c(=O)oc4c(O)c(O)cc1c4c23
active: Potency (TAB165) 1.41 µM | Potency (W2) 1.9 µM
inactive: max response (CRL-7250) -1.07% | outcome (HEK293) | max response (HaCat) 0.0618% and -16.9% | max response (KB-3-1) -24.2% and 0.262% | max response (NIH3T3 [1]) 2.17% | outcome (HEK293T; at 17.4 µM (top of the series)) | outcome (HEK293T; at 44.8 µM (top of the series)) | Potency (MCC-13) | Potency (MKL-1) | Potency (MKL-2) | Potency (UISO) | Potency (WaGa) | Potency (C33A) | Potency (CAOV3) | Potency (CASKI) | Potency (Es-2)

CNC1CCCN(c2c(F)cc3c(=O)c(C(=O)O)cn(C4CC4)c3c2OC)C1 (centres undefined)
inactive: Potency (TAB165) | max response (CRL-7250) -2.7% | max response (HEK293) -0.681% and -8.47% | max response (HaCat) 0.986% and -11% | outcome (KB-3-1) | max response (NIH3T3 [1]) -6.02% | outcome (NIH3T3 [1]) | Potency (MCC-13) | Potency (MCC-26) | Potency (MKL-1) | Potency (MKL-2) | outcome (NIH3T3 [2]) | Potency (UISO) | Potency (WaGa) | Potency (C33A) | Potency (CAOV3) | Potency (CASKI) | Potency (Es-2)

CC(C)C1CCC(C(=O)N[C@H](Cc2ccccc2)C(=O)O)CC1 (some centres undefined)
inactive: max response (CRL-7250) -2.02% and -1.93% | max response (HEK293) -0.795% and -11.5% | max response (HaCat) -8.21% and -7.47% | max response (KB-3-1) 4.69% and 4.96% | max response (NIH3T3 [1]) 0.816% and -0.595% | Potency (MCC-13) | Potency (MKL-1) | Potency (MKL-2) | Potency (UISO) | Potency (WaGa) | Potency (C33A) | Potency (CAOV3) | Potency (CASKI) | Potency (Es-2)
